SMN2 splice up = qHTS Assay for Enhancers of SMN2 Splice Variant Expression; Potency, µM (highest dose often 46.1 µM), inactives show at the highest dose activity change, positive = activation, usual class: activators; 210,000 tested, 2.8% active; HEK293 SMN2-luciferase splicing reporter, luminescence, 30-36 h; note: % of control where 0% means no effect; nearly all actives have a fitted effect of over 55% in size
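HEK293 cells carry an SMN2 […]–luciferase reporter in which exon 7 inclusion puts luciferase in frame. Cells were plated 10-12 h before compound addition, then incubated 30-36 h at 37C. ONE-Glo luminescence was read; sodium butyrate at 4.5 mM final served as control.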
FLuc counter = qHTS profiling assay for firefly luciferase inhibitor/activator using purifed enzyme and Km concentrations of substrates (counterscreen for miR-21 project). Luciferin 4-monooxygenase (Photinus pyralis), P08659. purified FLuc, Km substrates, luminescence inhibition. Potency, µM (highest dose often 57.5 µM), for the others: at the highest dose activity change, negative = inhibition, hits mostly inhibitors. 360,000 tested, 6.9% active. AID 588342, 2011;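 note: plate controls were vehicle for no effect and reference inhibitor for full effect; nearly all actives have a fitted effect of over 55% in size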
Target sequence (P08659 whole entry, looked up): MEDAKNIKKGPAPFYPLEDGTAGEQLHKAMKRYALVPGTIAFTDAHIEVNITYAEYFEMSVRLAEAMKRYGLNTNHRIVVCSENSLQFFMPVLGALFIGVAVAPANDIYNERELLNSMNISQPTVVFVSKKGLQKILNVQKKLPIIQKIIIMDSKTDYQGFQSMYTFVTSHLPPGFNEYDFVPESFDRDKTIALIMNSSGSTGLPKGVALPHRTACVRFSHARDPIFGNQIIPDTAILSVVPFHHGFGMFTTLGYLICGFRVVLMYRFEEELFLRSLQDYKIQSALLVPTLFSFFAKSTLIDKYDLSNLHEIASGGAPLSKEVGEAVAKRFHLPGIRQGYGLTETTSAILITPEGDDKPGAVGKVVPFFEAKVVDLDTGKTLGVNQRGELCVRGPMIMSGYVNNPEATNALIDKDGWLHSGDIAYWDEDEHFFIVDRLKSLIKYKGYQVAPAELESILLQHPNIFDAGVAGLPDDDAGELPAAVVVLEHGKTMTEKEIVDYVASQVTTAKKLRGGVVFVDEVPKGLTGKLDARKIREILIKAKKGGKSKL
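Purified P. pyralis luciferase, 10 nM final, with Km-level 10 uM D-luciferin and 10 uM ATP in 50 mM Tris acetate pH 7.5, 10 mM Mg acetate, 0.01% Tween-20, 0.05% BSA; 6-point qHTS titration about 60 µM downward; luminescence read.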
Rab9 prom act = qHTS Assay for Rab9 Promoter Activators. Huh7 Rab9 promoter-luciferase reporter, luminescence, 24 h. Potency, µM (series often up to 9.22 µM), inactives show at the highest dose activation, negative = inhibition, most hits filed as activators. 320,000 tested, 2.8% active; note: % of control where 0% means no effect; nearly all actives have a fitted effect of over 60% in size
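Luciferase signal after 10 min detection reagent at ambient indicates Rab9 promoter upregulation; stably transfected Huh7 cells were treated 24 h with compound in DMSO at 37 °C, 5% CO2.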
ELG1 genotoxic = qHTS screen for small molecules that induce genotoxicity in human embryonic kidney (HEK293T) cells expressing luciferase-tagged ELG1; HEK293T ELG1-luciferase reporter, luminescence, 16 h; Potency, µM (doses to about 46 µM), inactives show at the top dose activity change, positive = activation, usual class: activators; 330,000 tested, 1.3% active; AID 504466, 2011; note: % of control where 0% means no effect; nearly all actives have a fitted effect of over 60% in size
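HEK293T cells expressing luciferase-tagged ELG1 were treated with compound or DMSO for 16 hr at 37°C. Luciferase activity was then read after 30 min with ONE-Glo at room temperature; rising signal flags genetic stress.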
NPC1 prom act = qHTS Assay for NPC1 Promoter Activators | 320,000 tested, 2.4% active | Potency, µM (doses to about 9.22 µM), for inactives: at the top dose activation, most hits filed as activators | AID 485313, 2010 | Huh7 NPC1 promoter luciferase reporter, 24 h; note: % of control where 0% means no effect; nearly all actives have a fitted effect of over 60% in size
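NPC1 promoter–luciferase Huh7 cells; 24 h compound; luminescence.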
ELG1 DNA repair = qHTS screen for small molecules that inhibit ELG1-dependent DNA repair in human embryonic kidney (HEK293T) cells expressing luciferase-tagged ELG1; HEK293T ELG1-luciferase reporter, luminescence, 16 h; DNA damage induced by 5-fluorouridine; 330,000 tested, 2.3% active; Potency, µM (highest dose often 46.1 µM), without a hit: at the highest dose activity change, negative = inhibition, most hits filed as inhibitors; AID 504467, 2011; note: % is set by controls: 0 for no effect and ±100 for the full control effect; nearly all actives have a fitted effect of over 55% in size
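5-Fluorouridine DNA damage + compound/DMSO, 2,000 cells/well, 16 h, 37 °C/5% CO2. ONE-Glo, 30 min RT, luminescence. Readout = decrease in reporter signal.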
* hit, by the source's call; ? = inconclusive; nt = no result shown; [ ] = remark or other dose. In the library only some 9.3% were active in any assay of this set; here they are far more common. Calls come from the whole dose curve; as a rule, active = well fitted curve in the direction sought with a large enough effect; inconclusive = small, poorly fitted or top-dose-only effect, or another doubt; inactive = no such curve, though single readings can be large; an effect the other way counts as inactive or inconclusive. Potency is the fitted concentration of half-maximal effect.

SMILES | SMN2 splice up | FLuc counter | Rab9 prom act | ELG1 genotoxic | NPC1 prom act | ELG1 DNA repair
CCCNC(=S)NNC(=O)c1cc(C2CC2)nc2ccccc12 | nt | 21µM* | 5% | 0% | -3% | -3%
Cc1cc(C(=O)CSc2nc3ccccc3c(=O)[nH]2)c(C)n1C | 35µM* | ? | ? | 14µM* | ? | ?
COc1ccc(-c2coc3c(O)c(OC)ccc3c2=O)cc1 | 1.6µM* | nt | nt | nt | nt | nt
Cn1nnnc1SCC(=O)Nc1nc2c(s1)CCCC2 | nt | 12µM* | 3.2µM* | 8.2µM* | ? | ?
Cc1c(-c2ccccc2)oc2c(C(=O)N3CCN(c4ccc([N+](=O)[O-])cc4)CC3)cccc2c1=O | -32% | -3% | 0% | -4% | 15% | 3.3µM*
COc1ccc(-c2cc(C(=O)Oc3ccccc3)c3cc(C)ccc3n2)cc1 | -6% | 4% | nt | nt | nt | nt
Cc1ccc2oc(-c3cccc(NC(=S)NC(=O)/C=C/c4ccco4)c3)nc2c1 | -29% | 15µM* | ? | 15% | 29% | ?
Cc1cc(NC(=O)c2ccc(Cl)cc2Cl)no1 | nt | 8.5µM* | 2.8µM* | ? | 1.4µM* | ?
O=C1CCCC2=C1C1c3ccccc3C(=O)N1c1ccc(C(=O)c3ccccc3)cc1N2 (stereo unspecified) | -40% | -10% | -3% | -6% | -4% | 16µM*
COC(=O)CCCNC(=O)c1ccc2nc(Cc3ccc(OC)cc3)oc2c1 | nt | -17% | 17% | 2% | 4% | -24%
COc1ccc(C2CC(c3ccccc3)=NN2C(=O)COC(=O)c2cccc(O)c2)cc1 (stereo unspecified) | nt | nt | nt | -7% | nt | 16µM*
COCCCNC(=O)CCCN1C(=O)CCn2nc(-c3cccn3C)cc21 | nt | -1% | nt | nt | nt | nt
CC(=O)Nc1ccc(OCC(O)Cn2c3ccccc3c3ccccc32)cc1 (stereo unspecified) | -16% | ? | -1% | -9% | -3% | 18µM*
Cc1ccc(C)c(N2CCN(C(=O)CCC(=O)Nc3ccc4nc(N5CCCCC5)cc(C)c4c3)CC2)c1 | 10% | ? | nt | nt | nt | nt
CC1=NOC(=O)/C1=C\c1ccc(-c2cc(Cl)ccc2Cl)o1 | 22% | ? | 0% | -39% | -16% | ?
Cc1ccccc1CN1C(=O)c2ccccc2S(=O)c2ccc(C(=O)NCc3ccc(Cl)cc3)cc21 (stereo unspecified) | nt | -2% | nt | nt | nt | nt
Cc1ccc(S(=O)(=O)Nc2cccc(-n3cnnn3)c2)cc1 | nt | 0% | -7% | 1% | 1% | 0%
Cn1c(/N=C/c2c(O)ccc3ccccc23)nc2ccccc21 | -19% | ? | 0% | 16% | -2% | ?
CCOc1ccc(NC(=O)c2ccc3c(=O)n4c(nc3c2)CCCCC4)cc1 | 6% | 3% | -8% | -3% | -9% | -25%
Cc1ccccc1CC1(CO)CCCN(C(=O)c2ccc3ncccc3c2)C1 (stereo unspecified) | nt | -1% | -8% | -7% | 0% | 15%
CNC(=S)N/N=C/c1c(C)nn(-c2ccccc2)c1Cl | ? | ? | 29% | ? | 12% | ?
Cc1ccccc1S(=O)(=O)N(CC(O)CN1C(=O)NC(C)(C)C1=O)c1ccccc1 (stereo unspecified) | nt | 1% | 1% | -3% | -5% | ?
Cc1ccc2nc(-c3ccc(NC(=O)COC(=O)c4ccc(=O)[nH]c4)cc3)sc2c1 | 1.6µM* | 3.4µM* | 0.56µM* | 2.3µM* | 0.35µM* | ?
CCc1ccccc1NC(=S)N1CCN(c2ccccn2)CC1 | 6% | 3% | -3% | 1% | 0% | 3%
CC(C)(C)C(=O)Nc1ccc(Cl)c(-c2nc3ccccc3[nH]2)c1 | nt | -10% | nt | nt | nt | nt
SMILES | SMN2 splice up | FLuc counter | Rab9 prom act | ELG1 genotoxic | NPC1 prom act | ELG1 DNA repair
O=C(COc1ncnc2sccc12)Nc1ccc(F)cc1F | -1% | 2% | 1% | 2% | 0% | 12%
COc1cc(OC)c(OC)cc1/C=C1\CC(C)C/C(=C\c2cc(OC)c(OC)cc2OC)C1=O (stereo unspecified) | nt | 3% | -8% | -18% | -6% | 7.3µM*
CN1CCN(C(=O)c2ccccc2-c2nc(-c3ccc(Cl)cc3)no2)CC1 | nt | 5%[2.3 µM] | 1% | -7% | 3% | -15%
CCN(CC)C(=O)COC(=O)C1=NN(c2cc(C)ccc2C)C(=O)CC1 | nt | 2% | 13% | 0% | 1% | 10%
CC(=O)Nc1ccc(N(C(=O)c2ccccn2)C(C(=O)NC2CCCCC2)c2ccc(F)cc2)cc1 (stereo unspecified) | nt | 0% | 1% | 5% | 1% | 1%
COc1ccc(Nc2nn3c(=O)c4cc5c(cc4nc3s2)OCO5)c(OC)c1 | -4% | 2% | nt | nt | nt | nt
CN(Cc1ccc(-n2cccn2)cc1)C(=O)c1cnn2c1NC(c1ccco1)CC2C(F)(F)F (stereo unspecified) | -45% | 14% | -45% | -16% | -3% | 10µM*
CCn1c(C)cc(C(=O)CN2C(=O)c3ccccc3S2(=O)=O)c1C | nt | nt | ? | 1% | ? | ?
O=C(CCCc1ccccc1)c1ccc2c(c1)OCCO2 | -41% | 0.076µM* | -21% | ? | -28% | ?
Cc1nn(C)c(C)c1/C=C/C(=O)c1ccccc1 | -36% | 19µM* | 3.5µM* | 16µM* | ? | ?
CCCCn1c(N)c(N(CC(C)C)C(=O)C2=COCCO2)c(=O)[nH]c1=O | nt | 9% | -4% | -3% | -18% | 17%
COc1cccc(NC(=O)Nc2ccc3c(c2)CCC3)c1 | nt | 4.3µM* | 1.6µM* | 11% | 2.2µM* | ?
O=C(N1CCOCC1)N1CCN(S(=O)(=O)c2ccc(F)cc2)CC1 | nt | -3% | 3% | -2% | 0% | 3%
CC(C)Cn1nc(C(=O)Nc2cccc(S(=O)(=O)N3CCCC3)c2)c2ccccc2c1=O | nt | nt | 4% | -3% | 0% | 21µM*
COc1c(C2=CC(=O)N(C)C2=O)c2c(n1C)C(=O)c1ccccc1C2=O | -4% | nt | nt | nt | nt | nt
COc1ccc(NC(=O)CSc2cn(CCNC(=O)c3ccc(OC)cc3)c3ccccc23)cc1 | -28% | ? | nt | nt | nt | nt
CC(OC(=O)c1ccc(Cl)c(S(=O)(=O)Nc2ccc(F)cc2)c1)C(=O)NC(N)=O (stereo unspecified) | nt | -2% | -3% | 0% | 2% | 12%
CCOC(=S)SCC(=O)O | -20%[9.22 µM] | nt | nt | nt | nt | nt
COc1cc(/C=N/N=C2/NC(=O)C(CC(=O)O)S2)ccc1OCc1ccc(Cl)cc1 (stereo unspecified) | 11µM* | 19µM* | 0% | ? | -1% | ?
CC(=O)NCCc1nc2cc(NC(=O)c3cccc([N+](=O)[O-])c3)ccc2n1C | nt | ? | 2.8µM* | ? | 2.8µM* | ?
O=C(CSc1nc2cccnc2n1Cc1ccccc1)NCc1ccco1 | 19% | -3% | -1% | -4% | 3% | 4%
